# HCMV inh = human cytomegalovirus inhibition. HFF cells, HCMV-luciferase reporter, 72 h; stronger effect = lower value. activity change, negative = inhibition, % at 57.5 µM. 410,000 compounds, 4.5% hits. AID 1259415; in the data active means activity change below about -60%; inconclusive means no clear call, values can overlap the other calls; inactive means above about -39%
#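 After 16 h attachment at 37C, HFF cells received test compound and HCMV-luciferase (1 PFU/cell); reporter luminescence read 72 h later, data normalized against buffer-only and known inhibitor Salinomycin.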
# Cycloheximide cs = counter-screen for Shiga toxin inhibitors: cycloheximide protein synthesis inhibition | cell reporter, cycloheximide protein synthesis inhibition counterscreen | max response, % | 300,000 compounds, 12% hits | AID 2314; in the data active means max response mostly above about 13%, no sharp cut-off; inactive means mostly below about 14%; further: read at 38.3 µM for the half of the compounds with a filed dose
# Pf growth 48h = inhibits P. falciparum growth in the first generation, 48 h; 310,000 compounds, 5.9% hits; Potency, µM (series often up to 28.7 µM), most hits filed as inhibitors; P. falciparum luciferase growth in erythrocytes, 48 h
#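 Luminescence readout; reporter = integrated firefly luciferase in P. falciparum. RBC culture at 2% hematocrit, 0.1% parasitemia final, 37 C/5% CO2; decreased signal taken as growth inhibition.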
# Shiga inhibitor = blocks Shiga toxin action in Vero cells | Vero cells, Shiga toxin protein synthesis inhibition reporter | inhibition, % at 38.7 µM | 290,000 compounds, 9.2% hits | AID 2315; in the data active means inhibition mostly above about 28%, no sharp cut-off; inactive means mostly below about 43%
# HCV inh = inhibitors of hepatitis C virus infection | AID 651820 | Huh7.5.1 HCVcc-Cre infection, luciferase reporter, 44 h | 340,000 compounds, 3.4% hits | Potency, µM (top dose mostly 41.8 µM), most hits filed as inhibitors
#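 1,000 cells/well; 4 h culture; + compound; + HCVcc-Cre (~0.5 moi); 44 h; luciferase substrate, RT 15 min; read 15 sec.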
# Pf growth 96h = P. falciparum growth inhibition at 96 hours; P. falciparum luciferase reporter growth, 96 h; Potency, µM (doses to about 28.7 µM), actives largely listed as inhibitors; 320,000 compounds, 6.9% hits; AID 504834
#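 Erythrocytes infected with luciferase-expressing P. falciparum were dispensed at 2% hematocrit and 0.05% parasitemia (final), then incubated with compounds 96 hours at 37 C in 5% CO2. Luminescence after detection reagent addition reported growth.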
# Hits are given with their value; – = inactive; ? = inconclusive; · = not tested or not shown; [ ] = another dose, or the depositor's remark. Rows were chosen to be rich in hits. Some 21% of all compounds tested hit in one or more screens of this group. Unless noted, the call rests on the fitted dose curve; in most records, active means well fitted inhibition curve with a large enough effect; inconclusive means small, poorly fitted or top-dose-only effect, or another doubt; inactive means no such curve, though single readings can be large or run the other way.
SMILES,HCMV inh,Cycloheximide cs,Pf growth 48h,Shiga inhibitor,HCV inh,Pf growth 96h
COCCNC(=O)c1cnn2c(C(F)F)cc(-c3ccc(C)cc3)nc12,–,–,–,–,–,–
Cc1cc(C)n(-c2ccc(NC(=O)C3CCN(Cc4ccc(C)o4)CC3)cc2)n1,–,–,13µM,–,–,15µM
Cc1nn(Cc2noc(C(=O)NC3CCC(C)CC3)n2)c(C)c1Br (stereo unspecified),–,–,–,–,–,?
CCn1ncc(/C=N/NC(=O)c2ccc3c(c2)OCO3)c1C,–,–,–,–,?,–
CCOC(=O)c1c(C(=O)OCC)c(C)n(Cc2cc(OC)c(OC)c(OC)c2)c1C,–,–,?,–,?,12µM
CCCCCCN1C[C@H](O)[C@@H](n2cc(-c3ccc(F)cc3)nn2)C[C@@H]1c1ccc(C)cc1,–,·,·,·,·,·
CCCn1nc(C(=O)Nc2cc(C(=O)OC)ccc2C)c2ccccc2c1=O,–,–,–,–,–,?
CC(=O)Nc1c(Cl)cc2c(c1Cl)C(=O)c1ccccc1-2,–,·,·,·,11µM,·
CCOP(=O)(OCC)C(Nc1cccc([N+](=O)[O-])c1)c1ccc(N(C)C)cc1 (stereo unspecified),–,–,?,–,–,?
CC(C)C(=O)Nc1cccc(NC(=O)c2cccc([N+](=O)[O-])c2)c1,–,–,–,–,–,–
O=C(NNC(=O)c1ccc(-c2ccccc2)cc1)c1ccccc1,–,20,–,67,?,?
CC(=O)Nc1ccc(SCc2csc(C)n2)cc1,–,–,?,47.3,–,?
CC1(C)CC(=O)C(C=Nc2ccc(O)c(N=CC3=C(O)CC(C)(C)CC3=O)c2)=C(O)C1,–,–,10.4µM,–,–,?
CCOCCCNC(=O)C1CCN(C(=O)c2cc3sccc3n2C)CC1,–,·,·,·,·,·
CC(C)C[C@H]1COc2cc(NCCCN3CCOCC3)ccc2S(=O)(=O)N1,–,·,·,·,·,·
COc1ccc(/C=C/C(=O)N(C(C)C)C(C)C)cc1Br,–,24,6.6µM,51,–,?
CNC(=S)N/N=C/c1cn(Cc2ccc(F)cc2)c2ccccc12,–,–,?,–,32µM,?
O=C(NCC1COc2ccccc2O1)c1ccc(F)c(S(=O)(=O)N2CCOCC2)c1 (stereo unspecified),–,·,?,·,–,–
COc1ccccc1N(C)S(=O)(=O)c1ccc(C(=O)Nc2ccc3nc(C)sc3c2)cc1,-84.7,–,–,–,?,?
O=C(Cc1nc2ccccc2[nH]1)c1cccc([N+](=O)[O-])c1,–,38,12µM,70,11µM,?
CC(=O)Nc1sc(C)c(C)c1C(=O)OCC(=O)Nc1ccccc1,–,·,–,·,?,–
Nc1cccc(Cl)c1N1CCOCC1,–,–,–,–,–,–
CC1CC1C(=O)OCC(=O)NC(=O)NC12CC3CC(CC(C3)C1)C2 (stereo unspecified),–,42.7,–,86.4,–,–
CSCC[C@H](NC(=O)c1cc([N+](=O)[O-])ccc1Cl)c1nc2ccccc2[nH]1,–,–,12µM,–,?,15µM
C/C(Cn1nc([N+](=O)[O-])cc1C)=N\NC(=O)COc1ccc(Cl)cc1Cl,–,–,–,–,–,–
SMILES,HCMV inh,Cycloheximide cs,Pf growth 48h,Shiga inhibitor,HCV inh,Pf growth 96h
O=C(CN1CCN(c2ccccc2O)CC1)Nc1cc(S(=O)(=O)N2CCCC2)ccc1Cl,–,·,4.1µM,·,11µM,3.3µM
CCc1ccc(S(=O)(=O)/N=C2/C=C(Sc3ncn[nH]3)C(=O)c3ccccc32)cc1,·,19,2.9µM,49,2.8µM,4.1µM
CCOC(=O)c1ccccc1NS(=O)(=O)c1ccc(N2CCCCS2(=O)=O)cc1,–,·,·,·,·,·
Cc1cccc(C)c1NC(=O)Cn1nnc(C(=O)NCc2ccc(F)cc2)c1N,–,·,·,·,·,·
O=C1c2ccccc2NC(c2c(Cl)cccc2Cl)N1Cc1ccccc1 (stereo unspecified),–,–,13.1µM,–,?,–
C/C(=N\NC(=O)CCC(=O)NCc1ccccc1)c1ccco1,–,–,–,–,–,–
CCc1ccc(NC(=S)Nc2ccc3cn[nH]c3c2)cc1,–,–,–,49.9,–,–
CCN1CCN(C(=O)c2cnn3c(C(F)F)cc(-c4ccc(C)cc4)nc23)CC1,–,–,?,–,–,7.4µM
COc1ccc(N2CCN(C(=O)COC(=O)CNC(=O)c3ccc(C)cc3)CC2)cc1,–,·,–,·,–,–
C#CC[N+](C)(C)CC#Cc1ccccc1,?,–,1.65µM,–,–,–
Cc1ccc(OCC(=O)c2cc(C)n(C)c2C)c([N+](=O)[O-])n1,-71.4,29.5,–,80.3,–,–
NC(=O)c1ccccc1NC(=O)Nc1cccc(Cl)c1,–,21,–,45,–,–
CC(SCc1ccc(C(=O)O)o1)c1ccc(C(=O)O)o1 (stereo unspecified),?,–,–[0.00184 µM],–,–,–
COC(=O)c1ccc(/C=C/c2ccc3cccc(OC)c3n2)cc1,–,–,–,–,–,?
Cc1ccc(-c2nc3nc(C)cc(N4CCN(c5cccc(C)c5C)CC4)n3n2)cc1,–,·,·,·,·,·
CCc1ccc(S(=O)(=O)/N=C2\C=C(Nc3ccc(O)cc3)C(=O)c3ccccc32)cc1,·,17,0.74µM,–,?,?
Cc1nc(-n2nc(C)c(CCC(C)C)c2C)sc1C(=O)Nc1ccc(Cl)cc1,–,·,·,·,·,·
Cc1ccc(NS(=O)(=O)c2c(C(=O)N3CCOCC3)c(C)n(C)c2C)cc1C,–,–,–,–,–,–
COc1cccc2sc(NC(=O)c3ccc(S(=O)(=O)N4CCOCC4)cc3)nc12,–,–,–,–,–,–
COc1ccc(NC(=O)COC(=O)c2ccc(OC)c(S(=O)(=O)N3CCCC3)c2)cc1OC,–,·,–,·,–,–
COc1ccc(C(=O)c2cn(CC(=O)Nc3ccc4c(c3)OCO4)c3ccc(OC)cc3c2=O)cc1,–,·,·,·,·,·
CNc1c([N+](=O)[O-])cnn1-c1ccccc1Cl,–,15,–,–,–,–
O=C(O)c1ccc(N/N=C/c2c[nH]c3ccccc23)cc1,-65,–,–,–,–,?
COc1ccc(NC(=S)Nc2ccc3cn[nH]c3c2)cc1,?,–,–,–,–,–
CC(C)N(CCNC(=O)c1ccc(CS(=O)(=O)c2c(Cl)cccc2Cl)o1)Cc1ccccc1,?,–,?,–,–,?
O=C(NCc1nc2ccccc2[nH]1)c1ccc([N+](=O)[O-])cc1,–,–,–,–,–,–
CSc1nsc(SCC(=O)N2CCCCC2)n1,–,52.8,–,93.1,–,–
CCc1ccc(NC(=O)CSc2nc(=O)n(Cc3ccco3)c3c2CCC3)cc1,–,·,·,·,·,·

# Assay outcomes as filed in PubChem BioAssay.
